# Screening results (PubChem)
# ELG1 genotoxic = induces genotoxicity in HEK293T cells with luciferase-tagged ELG1 | AID 504466 | actives 1.3% (n = 330,000) | Potency, µM (titrated, usually from 46 µM), for inactives: at the top dose activity change, positive = activation, most hits filed as activators | HEK293T ELG1-luciferase reporter, luminescence, 16 h; also: % of control where 0% means no effect; nearly all actives have a fitted effect of over 60% in size
#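 Genotoxic stress is detected as increased luminescence from luciferase-tagged ELG1 in HEK293T cells, measured with ONE-Glo after a 16 hr treatment at 37 °C.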
# p53 reactivation = re-activators of mutant p53. H1299 p53-A138V BP100-luciferase reporter, luminescence, 24 h. Potency, µM (highest dose often 92.2 µM), inactives show at the highest dose activity change, positive = activation, actives largely listed as activators. actives 0.063% (n = 320,000); also: % of control where 0% means no effect; nearly all actives have a fitted effect of over 45% in size
#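 H1299 (p53-null), stable ts p53-A138V + BP100-Luc; 1000 cells/well, Opti-MEM/10% FBS; cpd 4 pt, 1:5; 24 h, 37 deg C, 5% CO2; detection reagent 10 min RT; luminescence.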
# SMN2 splice up = SMN2 splice variant enhancement; HEK293 SMN2-luciferase splicing reporter, luminescence, 30-36 h; Potency, µM (top dose mostly 46.1 µM), for inactives: top-dose activity change, positive = activation, actives largely listed as activators; actives 2.8% (n = 210,000); AID 1458; also: % of control where 0% means no effect; nearly all actives have a fitted effect of over 55% in size
#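 HEK293 cells carry an SMN2 minigene-luciferase reporter in which exon 7 inclusion puts luciferase in frame. Cells were seeded at 2000 cells/well, attached for 10-12 hours, then exposed to compounds for 30-36 hours at 37C before ONE-Glo luminescence.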
# NPC1 promoter act = NPC1 promoter activation | actives 2.4% (n = 320,000) | Potency, µM (titrated, usually from 9.22 µM), for inactives: top-dose activation, usual class: activators | AID 485313 | Huh7 NPC1 promoter luciferase reporter, 24 h; also: % of control where 0% means no effect; nearly all actives have a fitted effect of over 60% in size
#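 Readout is luciferase luminescence, reflecting NPC1 promoter activation in stably transfected Huh7 cells after 24 h compound exposure at 37 °C in reduced-serum medium with 10% FBS.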
# FLuc counter = firefly luciferase modulation, counter-screen for miR-21 project; actives 6.9% (n = 360,000); P08659; Potency, µM (series often up to 57.5 µM), without a hit: at the top dose activity change, negative = inhibition, actives largely listed as inhibitors; purified FLuc, Km substrates, luminescence inhibition;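 also: plate controls were vehicle for no effect and reference inhibitor for full effect; nearly all actives have a fitted effect of over 55% in size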
# Target sequence (P08659 whole entry, looked up): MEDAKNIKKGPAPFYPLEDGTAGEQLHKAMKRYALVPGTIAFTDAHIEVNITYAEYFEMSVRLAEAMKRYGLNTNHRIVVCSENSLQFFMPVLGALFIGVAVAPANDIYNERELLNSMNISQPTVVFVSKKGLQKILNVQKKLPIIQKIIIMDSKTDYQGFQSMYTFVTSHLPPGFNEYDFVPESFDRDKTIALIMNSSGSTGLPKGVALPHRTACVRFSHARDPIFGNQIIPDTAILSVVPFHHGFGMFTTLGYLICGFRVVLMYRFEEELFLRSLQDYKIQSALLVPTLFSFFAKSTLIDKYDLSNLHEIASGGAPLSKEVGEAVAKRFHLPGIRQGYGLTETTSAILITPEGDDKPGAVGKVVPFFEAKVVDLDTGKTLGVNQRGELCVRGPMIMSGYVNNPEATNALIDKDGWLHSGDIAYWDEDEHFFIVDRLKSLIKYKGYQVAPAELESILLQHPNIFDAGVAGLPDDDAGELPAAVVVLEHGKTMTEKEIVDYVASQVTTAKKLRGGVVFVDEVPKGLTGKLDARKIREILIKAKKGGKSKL
#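 Purified P. pyralis luciferase, 10 nM final, with Km-level 10 uM D-luciferin and 10 uM ATP in 50 mM Tris acetate pH 7.5, 10 mM Mg acetate, 0.01% Tween-20, 0.05% BSA; 6-point qHTS titration about 60 µM downward; luminescence read.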
# Rab9 prom act = activates the Rab9 promoter; Huh7 Rab9 promoter-luciferase reporter, luminescence, 24 h; Potency, µM (highest dose often 9.22 µM), inactives show top-dose activation, negative = inhibition, actives largely listed as activators; actives 2.8% (n = 320,000); also: % of control where 0% means no effect; nearly all actives have a fitted effect of over 60% in size
#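 Huh7 cells stably carrying Rab9 promoter–luciferase reporter, plated 1500 cells/well, compound added after 2 h and incubated 24 h at 37 °C; luciferase luminescence then read after 10 min with detection reagent.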
# * = called active by the depositor; ? = inconclusive; · = no result given; [ ] = remark or other dose. Shown are actives, neighbours in structure and some others; about 7.3% of the full set was active somewhere. Calls follow the shape of the dose curve; as a rule, active = well fitted curve in the direction sought with a large enough effect; inconclusive = small, poorly fitted or top-dose-only effect, or another doubt; inactive = no such curve, though single readings can be large; an effect the other way counts as inactive or inconclusive. Potency is read from the fitted curve at half-maximal effect.
SMILES,ELG1 genotoxic,p53 reactivation,SMN2 splice up,NPC1 promoter act,FLuc counter,Rab9 prom act
Cc1ccc(Oc2cnc3ccccc3n2)cc1,7%,?,5%,?,12µM*,?
C[C@H]1Cc2c(-c3ccccc3)nc3c(c2CO1)CN(C(=O)c1cccnc1)CC3,·,·,4%[9.22 µM],·,·,·
CC1=NN(c2ccccc2)C(=O)/C1=C/c1c(O)n(-c2ccc(F)c(Cl)c2)[nH]c1=O,16%,?,-2%[1.84 µM],21%,2.7µM*,?
COc1ccc(CNC(=O)c2ccc(NC(=O)N3CCCCc4ccccc43)cc2)c(OC)c1,·,·,·,·,-16%,·
Cc1ccc(Oc2ccc(Oc3ccc(C)cc3)nn2)cc1,2%,0%,1%,17%,-4%,26%
CCOC(=O)/C(=N\Nc1ncnc2ccccc12)c1ccc(OC)cc1,?,?,·,3.5µM*,5.4µM*,3.2µM*
Cc1ccc(C)c(N)c1,1%,9%,-2%,0%,-11%,-5%
CCCOc1ccc(-c2nnn(CC(=O)N3CCCCC3)n2)cc1,-6%,-6%,·,1%,17µM*,-2%
Cc1ccc2nc(N(Cc3cccnc3)C(=O)c3ccc4c(c3)OCCO4)sc2c1,·,·,·,·,-15%,·
C/C=C\C=C\C(=O)N1CC2(CC(c3cccc(NC(=O)CC)c3)=NO2)C[C@H]1C(N)=O (stereo partly specified),4%,-2%,·,1%,-11%,-6%
CC(=O)O[C@]1(C)CC[C@]23CC1C(C)(C)C2CC[C@@H]3C (stereo partly specified),·,·,3%,·,·,·
O=C(CSCc1ccco1)c1ccc(Cl)s1,7%,?,9%,2.8µM*,6.7µM*,?
CCN(CCCNC(=O)Cn1ncc2c3ccccc3n(C)c2c1=O)c1cccc(C)c1,·,·,16%,·,5%,·
CCN(CC)CCCCn1c(-c2ccccc2)nc2c(NCc3ccccc3)nc(C)nc21,·,·,-2%,·,·,·
COc1ccc(CC(=O)Nc2ccc(F)c(Cl)c2)cc1S(=O)(=O)N1CCOCC1,1%,-4%,·,0%,0%,-6%
CC(/C=C/C=C(C)/C=C/C(=O)O)=C\C=C\C=C(C)\C=C\C=C(C)\C=C\C(=O)O,·,·,16%,·,·,·
O=C(N/N=C/c1cn(-c2ccccc2)nc1-c1cc2ccccc2o1)c1c[nH]c2ccccc12,?,?,4µM*,1.8µM*,1.9µM*,1.4µM*
O=C(O)[C@@H]1[C@@H](C(=O)NCc2ccncc2)[C@@H]2C=C[C@@H]1O2,·,·,-8%[9.22 µM],·,·,·
CC(C)N1CCN(c2ccc(S(=O)(=O)N3CCOCC3)cn2)CC1,0%,-1%,·,3%,1%,0%
Cc1ccc(Nc2nc(Cl)c(C=O)s2)cc1Cl,-2%,4%,4%,-7%,21µM*,0%
O=C(O)/C=C\C(=O)Nc1ccccn1,·,·,-12%[9.22 µM],·,·,·
O=C(O)CSc1nc2ccccc2[nH]1,-2%,-1%,-2%[9.22 µM],-4%,-1%,6%
O=[N+]([O-])c1ccc(/C=N/Nc2nc(NCc3ccccc3)nc(N3CCOCC3)n2)cc1,0%,2%,1%,0%,0%,-3%
CCCCOc1ncnc2c1[nH]c1ccccc12,0%,?,-77%,-5%,11µM*,-13%
COc1cc(C=C(c2nc3ccccc3s2)c2nc3ccccc3s2)ccc1O,1%,7%,-13%,-1%,?,-5%
SMILES,ELG1 genotoxic,p53 reactivation,SMN2 splice up,NPC1 promoter act,FLuc counter,Rab9 prom act
CC(NC(=O)c1cc(COc2ccccc2)on1)c1nccs1 (stereo unspecified),8.2µM*,?,·,1.4µM*,4.8µM*,1.4µM*
CCOC(=O)c1ccc(N2Cc3ccccc3C2)cc1O,?,21%,·,27%,8.5µM*,?
CCOC(=O)c1ccc(N=Nc2c(C)[nH]n(-c3ccccc3)c2=O)cc1,2%,·,·,11%,?,20%
CC(C)(C)c1ccc(C(=O)Nc2cccc3ncccc23)cc1,-4%,3%,·,-2%,13µM*,5%
CC(C)C(C)C,·,·,-1%,·,·,·
Cc1ccccc1OCCNC(=O)c1ccc2ccccc2n1,21µM*,?,22µM*,?,4.8µM*,3.2µM*
Cn1c(CC(=O)Nc2ccccc2)nnc1SCC(=O)Nc1ccc(N2CCOCC2)cc1,?,14%,·,21%,12µM*,15%
CCC(NC(=O)c1cc(COc2cncc(Cl)c2)on1)c1ccncc1 (stereo unspecified),-10%,-6%,·,1%,1%,-4%
O=C(Nc1cccc([N+](=O)[O-])c1)c1ccccc1,2%,5%,·,3%,?,14%
COc1ccc(C(=O)Nc2ccc(C3(C#N)CCCC3)cc2)cc1,0%,0%,-1%,14%,4.8µM*,21%
O=C(NC1CCCC1)c1cc2c(ccc3ccccc32)o1,4.6µM*,22%,13µM*,1.4µM*,6µM*,1µM*
O=C(Cc1ccccc1)Nc1ccc(NC(=S)NC(=O)c2ccccc2)cc1,5%,3%,·,-1%,1%,3%
Cc1ccccc1Nc1nnc(SCC2CCCCO2)s1 (stereo unspecified),?,?,11µM*,0.71µM*,2.4µM*,2.8µM*
CCc1nc(Nc2ccc(O)cc2)c2oc3ccccc3c2n1,-8%,-5%,·,14%,19µM*,9%
Cc1cccc(N(CC(=O)NCCSc2ccc(Cl)cc2)S(C)(=O)=O)c1C,·,·,-3%,·,-17%,·
COc1ccc(NC(=O)CSC2=Nc3ccccc3C3=NC(CCC(=O)NCc4ccc(F)cc4)C(=O)N23)cc1Cl (stereo unspecified),·,·,-8%,·,-2%,·
COc1ccc(C(=O)Nc2ccc3ccccc3c2)cc1,0.46µM*,·,·,0.089µM*,0.19µM*,?
CC(C)(C)c1ccc(-n2ncc3c2CCCC3NC(=O)c2cnccn2)cc1 (stereo unspecified),?,-24%,·,-15%,24µM*,-14%
Cc1cc(C)nc(SCC(=O)Nn2cnnc2)n1,-1%,7%,-8%,-1%,5%,-1%
Cc1ccc(Cn2cccc(-c3nc4ccccc4s3)c2=O)cc1,6%,4%,7.1µM*,2.8µM*,2.1µM*,2.2µM*
COc1cc(N=c2c([N+](=O)[O-])nn(-c3ccc4c(c3)OCCO4)n2O)cc(OC)c1,15%,10%,13µM*,29%,?,?
Cc1ccc(CNC(=O)c2cccn2-c2nnc(N3CCCCC3)s2)cc1,·,·,·,·,-2%,·
